Reference: PubChem BioAssay (NCATS)
Results filed as inconclusive are left out. Calls of active or inactive are those of the source. Calls come from the whole dose curve; as a rule, active = well fitted curve in the direction sought with a large enough effect; inconclusive = small, poorly fitted or top-dose-only effect, or another doubt; inactive = no such curve, though single readings can be large; an effect the other way counts as inactive or inconclusive. Numbered stars: 1 amine (or outer) side, 2 acyl side, 3 side chain; on linkers, the order of the positions; unused ones are H or OH. Square brackets hold non-standard residues; d marks the D form. Peptide text beside a SMILES is read from it. X1 = CCCCCCCCCC(=O)[C@H](C(=O)[*:2])[C@@H]1CNC(=O)[C@@H](N[*:1])CS1

Columns and labels:
[1] = HPAF-II Cancer Cell Toxicity qHTS against the NCATS CANVASS Library (AID 1347346); conditions: HPAF-II viability, CellTiter-Glo ATP luminescence, 72 h; series mostly up to 38.3 µM; note: nearly all actives have a fitted effect of over 55% in size; note: potency is the fitted concentration of half-maximal effect
In short: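 Using 1000 HPAF-II cells per well, we titrated compounds over 11 concentrations for 72 h at 37 degrees C/5% CO2, with bortezomib as control. Cell survival was quantified by CellTiter-Glo luminescence.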

[2] = OV-SAHO Cancer Cell Toxicity qHTS against the NCATS CANVASS Library (AID 1347348); conditions: OV-SAHO viability, CellTiter-Glo luminescence, 72 h; series mostly up to 38.3 µM; note: nearly all actives have a fitted effect of over 55% in size; note: potency is the fitted concentration of half-maximal effect
In short: (§1)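 Viability read-out: CellTiter-Glo luminescence after 72 h compound exposure at 37 °C/5% CO2. Cells plated at 1000/well, 4 h pre-incubation; 11-point titration. Bortezomib served as control.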

[3] = COV-362 Cancer Cell Toxicity qHTS against the NCATS CANVASS Library (AID 1347352); conditions: COV-362 viability, CellTiter-Glo luminescence, 72 h; series mostly up to 38.3 µM; note: potency is the fitted concentration of half-maximal effect
In short: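 Using an ATP-based luminescent reagent after three days of treatment, toxicity is scored across an eleven-concentration range in wells holding 1000 cells each.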

[4] = HPAF-II 24hr Apoptosis Induction qHTS against the NCATS CANVASS Library (AID 1347356); conditions: HPAF-II caspase-3/7 Caspase-Glo luminescence; series mostly up to 46.1 µM
In short: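 Using an 11-point qHTS format, HPAF-II cells in DMEM/10% FBS received compounds for 24 h; doxorubicin titration as control. Caspase-3/7 activity quantified by DEVD-luciferase luminescence.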

[5] = HEK293 18hr Apoptosis Induction qHTS against the NCATS CANVASS Library (AID 1347357); conditions: HEK293 caspase-3/7 Caspase-Glo luminescence; series mostly up to 46.1 µM; note: potency is the fitted concentration of half-maximal effect
In short: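 Caspase-Glo 3/7 luminescence (15 min, room temperature) measured apoptosis after an 18-hour, 37 degrees C exposure of HEK293 cells (500 cells/well) to compounds in 11 points.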

[6] = HPAF-II 12hr Apoptosis Induction qHTS against the NCATS CANVASS Library (AID 1347358); conditions: HPAF-II caspase-3/7 Caspase-Glo luminescence; series mostly up to 46.1 µM
In short: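 Twelve-hour compound exposure of HPAF-II cells in DMEM with 10% FBS, then luminescent Caspase-Glo 3/7 detection after 15 min at room temperature; doxorubicin control.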

[7] = HEK293 24hr Apoptosis Induction qHTS against the NCATS CANVASS Library (AID 1347359); conditions: HEK293 caspase-3/7 activation, Caspase-Glo luminescence; series mostly up to 46.1 µM; note: potency is the fitted concentration of half-maximal effect
In short: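 HEK293 cells, 500 per well, exposed to an 11-point compound series for 24 hours at 37 degrees C. Caspase 3/7 activity read by Caspase-Glo luminescence (DEVD substrate) after 15 min at room temperature.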

[8] = HPAF-II 18hr Apoptosis Induction qHTS against the NCATS CANVASS Library (AID 1347360); conditions: HPAF-II caspase-3/7 luminescence; series mostly up to 46.1 µM
In short: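 Caspase-3/7 activation was measured with luminescent Caspase-Glo 3/7 reagent (15 min, RT) in HPAF-II cancer cells (500 cells/well). Before detection, cells had been treated for 18 h at 37 C with compounds (11 points).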

[9] = molecular target: Luciferin 4-monooxygenase (Photinus pyralis) (UniProt P08659); assay: Firefly luciferase counterscreen qHTS: Assay Interference Panel against the NCATS CANVASS Library (AID 1347363); conditions: purified firefly luciferase, luminescence inhibition, 5 min; series mostly up to 57.5 µM
In short: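 Purified P. pyralis luciferase (0.04 ug/mL, 4x reagent) added to Tris-acetate buffer with 0.013 mM D-luciferin, 0.013 mM ATP and 13.3 mM Mg-acetate; compounds preincubated 15 min, then luminescence read after 5 min, RT.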

[10] = KB-3-1 Cancer Cell Toxicity qHTS against the NCATS CANVASS Library (AID 1347366); conditions: KB-3-1 viability, CellTiter-Glo luminescence, 72 h; series mostly up to 46.1 µM; note: nearly all actives have a fitted effect of over 75% in size; note: potency is the fitted concentration of half-maximal effect
In short: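 CellTiter-Glo luminescence measured viability after 72 h at 37C. KB-3-1 cells were seeded at 500 per well in DMEM/10% FBS.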

[11] = MCF7 Cancer Cell Toxicity qHTS against the NCATS CANVASS Library (AID 1347369); conditions: MCF7 viability, ATP luminescence (CellTiter-Glo), 72 h; series mostly up to 46 µM; note: potency is the fitted concentration of half-maximal effect
In short: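 Cytotoxicity was measured as CellTiterGlo luminescence (ATP) after 72 h at 37 °C. The cells were MCF7 at 500 per well, with an 11-point compound concentration series.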

[12] = qHTS for ATAD5 Antagonist screened against the NCATS CANVASS Library (AID 1347370); conditions: HEK293T-ATAD5-luc, 5-FUrd stimulated, luminescence, 16 h; series mostly up to 46.1 µM; note: nearly all actives have a fitted effect of over 65% in size; note: potency is the fitted concentration of half-maximal effect
In short: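 HEK293T-ATAD5 luc reporter, 2000 cells/well; 5hr attach; cpd + 10 uM 5-FUrd; 16hr 37C, 5% CO2. Readouts: CellTiter-Fluor fluorescence (1hr), then Amplite luciferase luminescence (30min RT).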

[13] = J3T Cancer Cell Toxicity qHTS against the NCATS CANVASS Library (AID 1347371); conditions: J3T dog glioma viability, ATP luminescence, 72 h; series mostly up to 46.1 µM; note: potency is the fitted concentration of half-maximal effect
In short: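 ATP-based cytotoxicity in canine J3T cells: 72 hr exposure at 37C, 11-point titration, CellTiterGlo luminescent detection.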

[14] = molecular target: Nuclear receptor subfamily 1 group I member 3 (Homo sapiens) (UniProt Q14994); assay: qHTS for Constitutive Androstane Receptor (CAR) Agonist screened against the NCATS CANVASS Library (AID 1347373); conditions: HepG2-hCAR-CYP2B6 luciferase reporter, ONE-Glo luminescence; series mostly up to 46.1 µM;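 note: every well also contained 1.5 µM PK11195 alongside the test compound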
In short: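 In an 11-point concentration series, compounds were incubated 24hr with HepG2 cells carrying hCAR and a CYP2B6-2.2kb reporter, with PK11195 at 1.5uM final. A CellTiter-Fluor viability read preceded the ONE-Glo luminescence read.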

[15] = 10-beta competent E. coli microbial cell viability qHTS against the NCATS CANVASS Library (AID 1347376); conditions: E. coli 10-beta viability, BacTiter-Glo ATP luminescence, overnight; series mostly up to 46.1 µM
In short: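 Overnight 37C exposure of 10-beta E. coli (0.2 OD) to an 11-point concentration series; ATP-based luminescence after 20 min room-temperature reagent incubation; daunomycin as control.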

[16] = Inflammasome Signaling qHTS Counterscreen: IL-1-beta AlphaLISA counterscreen against the NCATS CANVASS Library (AID 1347381); conditions: Purified IL-1beta AlphaLISA signal interference counterscreen; series mostly up to 57.5 µM;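 note: cell-free check with purified IL-1β in medium and no THP-1 cells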
In short: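 Here, no cellular stimulation occurs; compounds in an 11-point series meet 4 pg purified IL-1-beta directly. Bead-based AlphaLISA detection follows (1 h acceptor/antibody, then 30 min donor, dark, room temperature), with excitation at 680 nm.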

[17] = Cytotoxicity qHTS for assessment of Hepg2 cells membrane integrity screened against the NCATS CANVASS Library (AID 1347387); conditions: HepG2 LDH release (CytoTox-ONE) fluorescence, 5 h; series mostly up to 46.1 µM
In short: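 Membrane damage in HepG2 monolayers was estimated from released LDH, measured with CytoTox-ONE (ex 560/em 590 nm), after 5 hr treatment across 0.59 nM - 46 uM final.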

[18] = Viability qHTS for inhibitors of the SERCaMP assay screened against the NCATS CANVASS Library (AID 1347400); conditions: SH-SY5Y SERCaMP cells viability, CellTiter-Glo, 48 h; series mostly up to 92.2 µM; note: nearly all actives have a fitted effect of over 70% in size; note: potency is the fitted concentration of half-maximal effect
In short: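 Measures loss of viability in SERCaMP reporter SH-SY5Y cells treated for 48 h with compounds; luminescent ATP detection by CellTiter-Glo.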

[19] = OV-KATE Cancer Cell Toxicity qHTS against the NCATS CANVASS Library (AID 1347345); conditions: OV-KATE cells viability, CellTiter-Glo luminescence, 72 h; series mostly up to 38.3 µM; note: potency is the fitted concentration of half-maximal effect
In short: as §1

[20] = qHTS for Inflammasome Signaling Inhibitors: IL-1-beta AlphaLISA screen against the NCATS CANVASS Library (AID 1347379); conditions: THP-1 LPS/ATP, IL-1B AlphaLISA secretion, 16 h; series mostly up to 57.5 µM;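 note: human THP-1 cells primed with LPS then triggered with ATP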;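 for Potency: secreted IL-1B measured as AlphaLISA emission at 615 nm; potency is the fitted concentration of half-maximal effect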
In short: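 THP-1, 1 hr compound pre-incubation, then LPS 250 ng/mL + ATP 1.25 mM (final); 16 hr total with compound; IL-1B AlphaLISA, ex 680/em 615 nm; 11-point qHTS, up to 57.5 uM final.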

Measured: Potency

Luciferin 4-monooxygenase (Photinus pyralis), sequence (P08659 whole entry, looked up): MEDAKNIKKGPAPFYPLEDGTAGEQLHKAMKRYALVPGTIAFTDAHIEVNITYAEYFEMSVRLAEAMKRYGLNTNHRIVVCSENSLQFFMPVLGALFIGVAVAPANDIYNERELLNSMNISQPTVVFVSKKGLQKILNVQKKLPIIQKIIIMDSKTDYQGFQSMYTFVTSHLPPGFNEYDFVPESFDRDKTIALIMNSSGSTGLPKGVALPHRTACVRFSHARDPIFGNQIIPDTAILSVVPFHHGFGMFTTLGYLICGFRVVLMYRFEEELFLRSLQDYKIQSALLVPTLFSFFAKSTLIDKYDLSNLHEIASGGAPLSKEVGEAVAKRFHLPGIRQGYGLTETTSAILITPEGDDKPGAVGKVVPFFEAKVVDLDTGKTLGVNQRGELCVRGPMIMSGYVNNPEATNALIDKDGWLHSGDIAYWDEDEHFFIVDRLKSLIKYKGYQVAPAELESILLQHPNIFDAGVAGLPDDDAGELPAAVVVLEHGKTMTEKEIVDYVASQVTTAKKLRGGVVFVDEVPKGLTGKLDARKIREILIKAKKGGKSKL
Nuclear receptor subfamily 1 group I member 3 (Homo sapiens), sequence (Q14994 whole entry, looked up): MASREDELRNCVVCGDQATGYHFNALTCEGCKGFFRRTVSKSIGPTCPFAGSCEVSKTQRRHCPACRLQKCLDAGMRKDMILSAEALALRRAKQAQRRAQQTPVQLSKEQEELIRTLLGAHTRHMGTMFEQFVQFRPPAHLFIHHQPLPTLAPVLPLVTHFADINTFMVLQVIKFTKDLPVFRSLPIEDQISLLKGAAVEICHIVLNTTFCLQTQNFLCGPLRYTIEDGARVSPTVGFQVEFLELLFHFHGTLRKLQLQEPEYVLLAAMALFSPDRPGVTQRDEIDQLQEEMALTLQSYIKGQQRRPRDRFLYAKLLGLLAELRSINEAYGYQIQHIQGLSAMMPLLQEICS

C[C@@H]1O[C@@H](Oc2c(-c3ccc(O)cc3)oc3cc(O)cc(O)c3c2=O)[C@H](O)[C@H](O)[C@H]1O
not listed: [19] | [20]
inactive: all other assays above

C[C@@H]1C(=O)[C@]23CC[C@H]1C[C@]21O[C@H]2C(C)(C)C=CC(=O)[C@@]23COC1=O
not listed: [14]
inactive: all other assays above

CC1(C)CC[C@]2(C(=O)O)CC[C@]3(C)C(=CC[C@@H]4[C@@]5(C)C[C@@H](O)[C@H](O)C(C)(C)[C@@H]5CC[C@]43C)[C@@H]2C1
not listed: [2] | [17]
inactive: all other assays above

CN1C(=O)C2C(N=CN2C)N(C)C1=O (centres undefined)
inactive: all assays above

C=C(C)CC[C@H](Cc1c(O)cc(O)c2c1O[C@H](c1ccc(O)cc1O)CC2=O)C(=C)C
inactive: all assays above

CN1CCc2cc3c(c4c2[C@H]1[C@@H](O)c1ccccc1-4)OCO3
active: [1] 13.3 µM | [11] 26.2 µM
not listed: [3] | [10] | [12] | [18] | [20]
inactive: all other assays above

CCCCCCCCCC(=O)[C@@H]1C(=O)N[C@@H](CC(C)C)C(=O)N[C@H](C)C(=O)N2CCC[C@H]2C(=O)N[C@@H](C(C)C)C(=O)N[C@H]2CS[C@H]1CNC2=O (cyclo(L[dA]PV[X1]))
inactive: all assays above

C=C(C)[C@@H]1CC[C@]2(C)CC[C@]3(C)[C@H](CC[C@@H]4[C@@]5(C)CC[C@H](O)C(C)(C)[C@@H]5CC[C@]43C)[C@@H]12
inactive: all assays above

O=C(O)CC1OCc2c(O)cccc21 (centres undefined)
inactive: all assays above

O=C1CC(c2cc(O)cc(O)c2)Oc2cc(O)ccc21 (centres undefined)
not listed: [18]
inactive: all other assays above

O=Cc1ccc2n1C[C@@]1(C[C@H](O)[C@H](O)CO1)OC2
active: [2] 13.3 µM
not listed: [3]
inactive: all other assays above

CC12C[C@]3(O)O[C@@H](O1)[C@]1(COC(=O)c4ccccc4)[C@@H]3CC21OC1OC(CO)C(O)C(O)C1O (some centres undefined)
inactive: all assays above

CCCCCCCCCCCCCCC[C@H](O)C[C@@H](O)C[C@@H](O)C[C@@H](O)C[C@@H](O)C[C@H]1CC=CC(=O)O1
inactive: [9] | [14] | [15] | [16]
active: [19] 2.11 µM | [1] 4.21 µM | [2] 1.49 µM | [3] 3.34 µM | [5] 16.6 µM | [7] 26.4 µM | [10] 9.35 µM | [11] 7.39 µM | [12] 26.3 µM | [13] 3.72 µM | [20] 3.06 µM | [18] 12 µM

C/C=C1/CC[C@@H]2c3[nH]c4ccccc4c3CCN2C1
inactive: all assays above
